Data on 40 compounds can be found in PubChem BioAssay (EPA / NIEHS).

The source made the active and inactive calls. Rule for the calls: active = hit-call score of the fitted dose curve at least 0.9, where 1 is the maximum; inactive = score below 0.9.

Read-out in the assay: Apolipoprotein A-V (APOA5) gene, APOA5 (gene 116519)
Nature of the assay: LTEA_HepaRG_APOA5: Life Technologies and Expression Analysis (LTEA) Assay for Apolipoprotein A-V (APOA5) gene using HepaRG (AID 2283474). To be noted: mRNA level, 48 h; actives raise or lower the signal. As to the method:
LTEA_HepaRG is a cell based, multiplexed-readout assay that uses HepaRG, a human liver cell line, with measurements taken at 48 hours after chemical dosing on a 96-well plate.LTEA_HepaRG_APOA5 is one of 102 assay component(s) measured in the LTEA HepaRG cell culture assay. It is a marker of Steatosis.Data from the assay component LTEA_HepaRG_APOA5 was analyzed into 1 endpoint. This assay endpoint, LTEA_HepaRG_APOA5, was analyzed with bidirectional fitting relative to DMSO as the negative control and baseline of activity. Using a type of inducible reporter, measures of mRNA induction for gain or loss-of-signal activity can be used to understand regulation of transcription factor activity. To generalize the intended target to other relatable targets, this assay endpoint is annotated to the apolipoprotein intended target family, where the subfamily is Steatosis.
A total of 1060 chemcials from the ToxCast library were tested in eight-point concentration-response experiments. Cell culture and cytotoxicity assays were conducted at Thermo Fisher Scientific's Custom Services facility (Madison, WI). A single lot of human HepaRG cells (Thermo Fisher Scientific, Frederick, MD) was used for the cell culture experiments. 96-well format collagen type I coated plates of human HepaRG cells were prepared using established methods. Briefly, cryopreserved HepaRG cells were thawed, plated at a density of approximately 100,000 cells/well in HepaRG Thaw, Plate, and General Purpose media (HPRG770, Thermo Fisher Scientific), and incubated for 48 hours. 0.5% DMSO was selected as vehicle control to balance the requisite need of DMSO in HepaRG cultures to maintain differentiation (for example, baseline metabolism, proportions of hepatocytes vs. cholangiocytes), while enabling further hepatic receptor pathway activation (for example, PXR and CAR) in response to chemical exposure. 48 hours after plating, the culture medium was replaced with HepaRG Serum-Free Incudtion Media. Cells were exposed to each test chemical in duplicate and maintained in CO2 incubators for another 48 hours. Chemical plates were thawed to room temperature and 200x concentrations of treatment groups were prepared. 8-point conentration-reponse curves were made with the highest exposure at 100 uM, followed by half-log dilutions, all in 0.5% DMSO. Each test plate contained variouse controls, induction positive controls (1mM phenobarbital), cytotoxicity positive controls ([…] aflatoxin B1), vehicle controls (0.5% DMSO), and total lysis controls (0.5% DMSO). Cell morphology images were taken using an Essen IncuCyte FLR automated microscope, with six 96-well plates imaged in about 24 minutes. Images were captured and exported and JPEG files. Spent culture media was transfered to black-well plates for the LDH assay, and remaining media was sorted at -80 C for later use. Cells were treated with RLT buffer and frozen until shipped for gene expression analysis. Total RNA was isolated from the cell suspension in 75 uL of Buffer RLT (Qiagen, Germantown, MD 20874) by Quintiles/Expression Analysis (Durham, NC) using a custom isolation procedure. Total RNA from each plate well was transferred to a preamplification plate. Fluidigm's 96.96 Dynamic ArrayTM (Fluidigm, Amsterdam, the Netherlands) technology was used for gene expression analyses by quantitative reverse transcription polymerase chain reaction (qRT-PCR, performed by Quintiles/Expression Analysis, Durham, NC)89. Standard TaqManTM Assays (Applied Biosystems/ThermoFisher Scientific, Foster City, CA) were used to assess the expression of 93 genes selected based on their selectivity and sensitivity to important hepatic receptors known to be modulated by environmental chemicals; importance in human hepatocyte functionality; and hepatotoxicity. […]
For the compound `CC=Cc1ccc(O)c(OC)c1`, the call was inactive.

`CC1(C)CC(N=C=O)CC(C)(CN=C=O)C1` (stereo not given): the call was inactive. Regarding `COc1ccc2c(c1)c(CC(=O)O)c(C)n2C(=O)c1ccc(Cl)cc1`, the outcome was inactive. With `Cc1cccc(Nc2cc(Cl)nc(SCC(=O)O)n2)c1C`, the compound was called inactive. As for `Cc1ccc(Cl)cc1`, the compound was classed as inactive. In the case of `NCC1(Cc2noc(=O)[nH]2)CCCCC1`, the call was inactive. For `Cc1ccccc1Cl`, the compound was called inactive. As for `CCNc1cccc(C)c1`, the call was inactive. Still for that read-out and setting: the result for `CCOC(=O)C(C)(C)Oc1ccc(Cl)cc1` reads “inactive”. Turning to `COc1cc(C=O)ccc1O`, the compound was classed as inactive. Take `CCCCCCCCCCCCCCCC`: the compound was called inactive.

For the compound `CC(=O)Oc1ccccc1C(=O)O`, the compound was called inactive. As for `COc1ccc(C)cc1N`, the compound was classed as inactive. Take `NC(=O)Cn1c(=O)cc(CCN2CCN(c3nccc4sccc34)CC2)c2ccc(F)cc21`: the compound was called inactive. On the same count and under the same terms, the result for `CNCc1cc(F)ccc1Oc1ccc(Cl)c(Cl)c1` reads “inactive”.

As for `Cc1cccc(C)c1O`, the compound was classed as inactive. On the same count and under the same terms, the result for `C=CCc1ccc(O)c(OC)c1` reads “inactive”; that for `c1cc(-c2ccncc2)ccn1`, “inactive”; that for `Clc1cc(Cl)c(Cl)cc1Cl`, “inactive”. One may read the AC50 as the midpoint of the concentration-response curve, whichever way the signal moves. On to `CCc1c(C(=O)NN2CCCCC2)nn(-c2ccc(Cl)cc2Cl)c1-c1ccc(Br)cc1`, for which the AC50 was 42 µM (active).

For `CC(=O)OCCOCCOCCOC(C)=O`, the call was inactive. Turning to `Nc1ccc(S(=O)(=O)c2ccc(N)cc2)cc1`, the compound was called inactive. `CCCCCCOCCO`: the result was inactive. Consider `CCCCC(CC)COC(=O)CC(C(=O)OCC(CC)CCCC)S(=O)(=O)O` (stereo not given), for which the call was inactive. Take `Cc1nc(C)nc(N2C[C@@H](C)N(c3ccnc([C@@H](C)O)n3)[C@@H](C)C2)n1`: the compound was classed as inactive.

`COC(=O)c1ccc(O)cc1`: the compound was called inactive. On to `CC(C)(C)c1cc(O)c(C(C)(C)C)cc1O`, for which the outcome was inactive. For the compound `O=C(O)CCCCC(=O)O`, the outcome was inactive. On the same count and under the same terms, the result for `Cc1cc(=O)[nH]c(=S)[nH]1` reads “inactive”; that for `Cc1cc(NC(=O)C(=O)O)cc(C)c1Oc1ccc(O)c2c1CCC2`, “inactive”; that for `Cc1ccc(C(C)C)c(O)c1`, “inactive”.

As to `CN[C@H]1CC[C@@H](c2ccc(Cl)c(Cl)c2)c2ccc(S(N)(=O)=O)cc21`, the call was inactive. As for `CC1=C(/C=C/C(C)=C/C=C/C(C)=C/CO)C(C)(C)CCC1`, the AC50 is 52.2 µM (active). As for `CNC(=O)[C@H]1O[C@@H](n2cnc3c(NCc4cc(Cl)ccc4OCc4cc(C)no4)ncnc32)[C@H](O)[C@@H]1N`, the outcome was inactive.

For the compound `COCCOC[C@H](CC1(C(=O)NC2CCC(C(=O)O)CC2)CCCC1)C(=O)Oc1ccc2c(c1)CCC2` (stereo not given in full), the compound was called inactive.

For `C[C@]12C=CC(=O)C=C1CC[C@@H]1[C@@H]2C(=O)C[C@@]2(C)[C@H]1CC[C@]2(O)C(=O)CO`, the outcome was inactive. `CC(C)c1ccc(C(=O)N=C(N)N)cc1S(C)(=O)=O`: the AC50 is 0.302 µM (active). Still for that read-out and setting: the result for `Cc1oc(-c2ccccc2)nc1CCOc1cccc2c1ccn2CCC(=O)O` reads 80.7 µM (active).

Regarding `C=CCOC(=O)c1ccccc1C(=O)OCC=C`, the compound was classed as inactive.

For `CCOc1ccc2c(c1)C(C)=CC(C)(C)N2`, the compound was classed as inactive.
